The results in this text go back to PubChem BioAssay AID434931 (National Center for Advancing Translational Sciences (NCATS), 2010).

Where “and” joins values, the source holds several entries; their conditions need not be identical. Equal values may be shown once. Inconclusive results are not listed. Calls of active or inactive are those of the source. The call rests on the fitted dose curve; in most records, active means well fitted inhibition curve with a large enough effect; inconclusive means small, poorly fitted or top-dose-only effect, or another doubt; inactive means no such curve, though single readings can be large or run the other way.

In the assay the target is Neuropeptide S receptor (Homo sapiens) (UniProt Q6W5P4). As to the kind of experiment: Confirmation Concentration-Response Assay for Antagonists of the Neuropeptide S Receptor: Robust Characterization of Calcium Signal Transduction. Particulars: CHO-NPSR cells, NPS-induced calcium fluorescence (FDSS); series mostly up to 31.6 µM. The text has this: NIH Chemical Genomics Center [NCGC] NIH Molecular Libraries Probe Production centers Network [MLPCN] MLPCN Grant: X01-DA026210-01 Assay Submitter (PI): Heilig, Markus Alexander NCGC Assay Overview: Neuropeptide S receptor (NPSR), previously known as GPR154, is a recently de-orphanized G protein coupled receptor. Its endogenous ligand is the 20 amino acids peptide Neuropeptide S (NPS). […] NPS and its receptor are found in various tissues. Specifically they are highly expressed in brain areas that have been implicated in modulation of arousal, stress and anxiety. Central administration of NPS in mice produces an unusual profile of activity by inducing wakefulness and arousal, while at the same time suppressing anxiety. Therefore, NPSR may represent a novel drug target for the treatment of sleep and anxiety disorders. To identify NPSR antagonists, we developed a cell-based assay with transfected NPS receptor. NPS can stimulate the production of cAMP as well as release intracellular calcium in Chinese hamster ovary cells stably expressing NPS receptor. This change in intracellular calcium can be detected using a calcium indicator dye on a calcium imaging plate reader system (FDSS). This particular assay uses a high density of sampling across concentration-response space to establish more confidence estimates of potency.
Neuropeptide S receptor (Homo sapiens), sequence (Q6W5P4 whole entry, looked up): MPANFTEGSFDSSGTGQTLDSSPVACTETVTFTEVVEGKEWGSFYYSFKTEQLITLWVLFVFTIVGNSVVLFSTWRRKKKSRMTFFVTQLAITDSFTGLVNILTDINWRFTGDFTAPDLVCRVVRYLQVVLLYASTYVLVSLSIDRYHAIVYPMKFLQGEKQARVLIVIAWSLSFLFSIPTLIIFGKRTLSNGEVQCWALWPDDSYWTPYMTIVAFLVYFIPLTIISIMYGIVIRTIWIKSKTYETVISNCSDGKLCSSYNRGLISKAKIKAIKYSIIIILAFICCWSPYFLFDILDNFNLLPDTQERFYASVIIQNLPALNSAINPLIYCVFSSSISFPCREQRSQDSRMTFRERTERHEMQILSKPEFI
NCGC Assay Protocol Summary: A Chinese hamster ovary (CHO) cell line stably expressing the NPS receptor (CHO-NPSR) was obtained from Dr. Heilig lab at NIAAA and maintained in F-12 Kaighn's media (Invitrogen, Carlsbad, CA, 21127) supplemented with 10 % FBS, 100 units/ml penicillin, 100 ug/ml streptomycin and 250 ug/ml geneticin at 37C, 5% CO2 in a humidified atmosphere. Before the assay, aliquots of cells were frozen and stored at -135C. The assay was performed on a FDSS-7000 kinetic plate reader in 1536-well format. For both agonist (1-220s) and antagonist (221-400s) phases, the maximums of kinetic fluorescence responses were converted separately into text files using the instrument's software data export utility. Data for agonist response were normalized to the controls for basal activity (DMSO only) and 100% activation (NPS). […] AC50 values were determined from concentration-response data modeled with the standard Hill equation. NPS 1536-well FDSS assay protocol: (1) Frozen CHO-NPSR cells were thaw, washed once with fresh media and resuspended in F-12 Kaighn's media supplemented with 10 % FBS, 100 units/ml penicillin and 100 ug/ml streptomycin. Cells were plated at 3 ul/well (1200 cells) to black, clear-bottom, tissue-culture treated 1536-well plates, and then cultured at 37C, 5 % CO2 for 16 to 30 hours. (2) Add 3 ul of calcium dye (from High Performance PBX Calcium Assay Kit, BD Biosciences). The calcium dye was prepared according to the manufactory's instruction. (3) Incubation at 37C, 5 % CO2 for 60 to 120 min. (4) Load plates to FDSS-7000. The following steps were performed on FDSS-7000. (5) Record fluorescent background (Ex 480 nm, Em 520-560 nm) for 10 s. (6) Add 23 nl/well of compound in DMSO solution. The final titration for each compound was between 0.6 nM and 46 uM. Record agonist response for 210 s. (7) Add 2 ul of stimulation reagent (1X HBSS buffer, 0.1% BSA, 60 nM NPS). Record antagonist response for 140 s. Keywords: MLSMR, MLPCN, NIH Roadmap, qHTS, NCGC, NPS, Neuropeptide S Antagonists
`COc1cccc(C2c3c(ncn(CCCN4CCOCC4)c3=N)Oc3ccc4ccccc4c32)c1` (centres undefined): the Potency was 1.39 µM (active).

In the case of `CCOC(=O)CC(=O)Nc1ncnc2c1C(c1ccccc1)c1c(ccc3ccccc13)O2` (centres undefined), the Potency is 0.552 µM (active).

Consider `O=C(Cc1ccccc1)Nc1ncnc2c1C(c1ccccc1)c1c(ccc3ccccc13)O2` (centres undefined), for which the Potency was 1.1 µM (active).

`COc1cccc(C2c3c(ncn(-c4cccc(C#N)c4)c3=N)Oc3ccc4ccccc4c32)c1` (centres undefined): the Potency is 2.76 µM (active).

Take `COc1ccc(C2c3c(nc(Cc4ccccc4)[nH]c3=O)Oc3ccc4ccccc4c32)cc1OC` (centres undefined): the Potency result is “inactive”.

For `COc1cccc(C2c3c(ncn(-c4cccc(F)c4)c3=N)Oc3ccc4ccccc4c32)c1` (centres undefined), the Potency was 0.0695 µM (active).

Consider `COc1cccc(C2c3c(ncn(-c4ccccc4C)c3=N)Oc3ccc4ccccc4c32)c1` (centres undefined), for which the Potency is 5.52 µM (active).

`COc1cccc(C2c3c(ncn(-c4ccccc4C#N)c3=N)Oc3ccc4ccccc4c32)c1` (centres undefined): the Potency is 3.1 µM (active).

For the compound `COc1cccc(C2c3c(ncn(-c4ccc(C(C)(C)C)cc4)c3=N)Oc3ccc4ccccc4c32)c1` (centres undefined), the Potency is 1.24 µM (active).

Turning to `COc1cccc(C2c3c(ncn(-c4cccc(OC)c4)c3=N)Oc3ccc4ccccc4c32)c1` (centres undefined), the Potency is 0.391 µM (active).

For the compound `COc1ccc(C2c3c(ncn(Cc4ccccc4)c3=N)Oc3ccc4ccccc4c32)cc1OC` (centres undefined), the Potency is 0.619 µM (active).

Take `N=c1c2c(ccn1CCCc1ccccc1)Oc1ccc3ccccc3c1C2c1ccccc1` (centres undefined): the Potency is 3.48 µM (active).

Turning to `COc1cccc(C2c3c(ncn(-c4ccccc4OC)c3=N)Oc3ccc4ccccc4c32)c1` (centres undefined), the Potency is 1.24 µM (active).

As to `COc1ccc(C2c3c(nc(C)[nH]c3=O)Oc3ccc4ccccc4c32)cc1OC` (centres undefined), the Potency entry was “inactive”.

Consider `COc1cccc(C2C(C#N)=C(NC(=O)CCc3ccccc3)Oc3ccc4ccccc4c32)c1` (centres undefined), for which the Potency result is “inactive”.

With `COc1cccc(C2c3c(ncn(-c4ccccc4)c3=N)Oc3ccc4ccccc4c32)c1` (centres undefined), the Potency is 1.55 µM (active) and 139 nM (active).

As for `N=c1c2c(ncn1-c1ccccc1)Oc1ccc3ccccc3c1C2c1ccc2c(c1)CCO2` (centres undefined), the Potency is 0.124 µM (active).

Regarding `COc1cccc(C2c3c(ncn(-c4ccc(C)cc4)c3=N)Oc3ccc4ccccc4c32)c1` (centres undefined), the Potency was 2.46 µM (active).

With `COc1cccc(C2c3c(ncn(-c4ccccc4Cl)c3=N)Oc3ccc4ccccc4c32)c1` (centres undefined), the Potency is 4.38 µM (active).

Take `O=C(c1ccccc1)N(C(=O)c1ccccc1)c1ncnc2c1C(c1ccccc1)c1c(ccc3ccccc13)O2` (centres undefined): the Potency was 0.438 µM (active).

In the case of `COc1cccc(C2c3c(ncn(-c4cccc(Br)c4)c3=N)Oc3ccc4ccccc4c32)c1` (centres undefined), the Potency is 2.46 µM (active).

Regarding `CCOc1ccc(C2c3c(ncn(-c4ccccc4)c3=N)Oc3ccc4ccccc4c32)cc1OCC` (centres undefined), the Potency was 2.46 µM (active).

For the compound `N=c1c2c(ccn1CCCCc1ccccc1)Oc1ccc3ccccc3c1C2c1ccccc1` (centres undefined), the Potency entry is “inactive”.

Regarding `COc1cccc(C2c3c(ncn(-c4ccccc4Br)c3=N)Oc3ccc4ccccc4c32)c1` (centres undefined), the Potency is 2.76 µM (active).

Regarding `COc1ccc(C2c3c(n(CCCc4ccccc4)cnc3=N)Oc3ccc4ccccc4c32)cc1OC` (centres undefined), the Potency is 4.92 µM (active).

As for `S=P(c1ccccc1)(c1ccccc1)c1c[n+](C/C=C/c2ccccc2)c2ccccn12`, the Potency is 0.0318 µM (active).

`COc1ccc(C2c3ccccc3Oc3ncn(CCN4CCOCC4)c(=N)c32)cc1OC` (centres undefined): the Potency was 0.619 µM (active).

With `N=c1c2c(ncn1-c1ccccc1)Oc1ccc3ccccc3c1C2c1ccc2c(c1)OCO2` (centres undefined), the Potency was 0.619 µM (active).

`COc1cccc(C2c3c(ncn(-c4ccccc4-c4ccccc4)c3=N)Oc3ccc4ccccc4c32)c1` (centres undefined): the Potency was 8.74 µM (active).
